# Laboratory results: PubChem BioAssay AID485297 (National Center for Advancing Translational Sciences (NCATS), 2010)
# Among all 320,000 compounds or so, about 9,100 (2.8%) were called active. Not shown: some 3% with an inconclusive outcome. Calls come from the whole dose curve; as a rule, active = well fitted activation curve with a large enough effect; inconclusive = small, poorly fitted or top-dose-only effect; inactive = no such curve, though single readings can be large or run the other way. Shown is part of a subset that was picked to be rich in actives. Where a call stands in place of a potency, no number is given.
# Assay: qHTS Assay for Rab9 Promoter Activators; note: nearly all actives have a fitted effect of over 60% in size
# Conditions: Huh7 Rab9 promoter-luciferase reporter, luminescence, 24 h; series mostly up to 9.22 µM
# Outline: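 Rab9 promoter-driven luciferase in stably transfected Huh7 cells; 1500 cells/well rested 2 h, exposed to compound in DMSO for 24 h at 37 °C, 5% CO2. Luminescence read 10 min after adding luciferase reagent at ambient temperature.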
# Potency is the fitted concentration of half-maximal effect.
row,SMILES,Potency
1,O=C(NCC1(N2CCCCC2)CCCCC1)c1ccc(NS(=O)(=O)c2ccc(F)cc2)cc1,inactive
2,COC(=O)C1=CO[C@@H](O[C@@H]2O[C@H](CO)[C@@H](O)[C@H](O)[C@H]2O)C2C1C[C@H](O)[C@@H]2C (stereo not given in full),inactive
3,COc1ccc(C2COC(=O)C2=N)c(NC(=O)c2ccccc2)c1 (stereo not given),inactive
4,CC(=O)Nc1cccc(-c2csc(Nc3cccc(C)n3)n2)c1,1580 nM (active)
5,O=C(COC(=O)c1cccc(Cl)c1)NC1CCCCCCC1,inactive
6,O=C(CN1CCc2ccccc2C1)Nc1cccc(S(=O)(=O)N2CCOCC2)c1,inactive
7,COc1ccc(OCCCC(=O)Nc2cccc(S(=O)(=O)N3CCCCCC3)c2)cc1,inactive
8,N#Cc1nc(Cc2cccc3ccccc23)oc1NCc1ccc2c(c1)OCO2,inactive
9,COc1ccc(Cl)cc1NC(=O)CN(C)C(=O)c1ccc2n[nH]nc2c1,inactive
10,CSCCC(NC(=O)c1ccccc1)C(=O)N1CCN(Cc2ccc(Cl)cc2)CC1 (stereo not given),inactive
11,Cc1c(NC(=O)CSc2nnc(-c3cccnc3)n2N)c(=O)n(-c2ccccc2)n1C,inactive
12,CCCCN1Cc2c(nc3cc(-c4ccccc4)[nH]n3c2=O)C1=O,inactive
13,CN(CC(=O)Nc1c(Cl)cccc1Cl)C(=O)CC1OC(=O)c2ccccc21 (stereo not given),inactive
14,Cc1ccccc1Nc1nc(N)nc(CN2CCN(c3ccccn3)CC2)n1,inactive
15,CC(C)(C)c1nnc(N/N=C/c2ccc(O)cc2)n(N)c1=O,inactive
16,O=C(/C=C/c1ccc2c(c1)OCO2)NCc1ccc(F)cc1,inactive
17,Nc1nonc1-c1noc(-c2ccc(Br)o2)n1,inactive
18,COc1ccccc1OCCOc1ccc(/C=N/n2cnnc2)cc1,inactive
19,CN(CC(=O)NCc1ccc2c(c1)OCO2)CC(=O)Nc1ccc(F)c(F)c1F,inactive
20,CN1CCN(S(=O)(=O)c2cccc(C(=O)Nc3cccc(S(N)(=O)=O)c3)c2)CC1,inactive
21,O=C(Nc1ccccc1N1CCOCC1)c1ccncc1,inactive
22,CCN(CC(=O)NCc1cccs1)C(=O)/C=C/c1ccc(C)cc1,inactive

row,SMILES,Potency
1,COc1ccc(C(=O)N2CCN(c3ccc(C(C)=O)cc3F)CC2)cc1S(=O)(=O)NC1CC1,inactive
2,Cc1cc(C(F)(F)F)nn1-c1nc(-c2ccco2)cc(C(F)(F)F)n1,inactive
3,CC(=O)Nc1cccc(-c2cnc3ccccc3n2)c1,3980 nM (active)
4,c1ccc(-n2ncc3c2ncn2c(C4CCCCC4)nnc32)cc1,3980 nM (active)
5,Fc1cccc(Cl)c1COc1ccc(-c2nnco2)cc1,inactive
6,COc1ccccc1OCC(=O)OCc1cc(-c2ccco2)on1,inactive
7,O=C(Nc1ccccc1Cl)O/N=C(/c1ccccc1)c1ccccn1,inactive
8,Cc1cccc(-n2cnc(C(=O)NNC(=S)Nc3ccccc3)c2)n1,inactive
9,CC(=O)c1ccc(NC(=O)c2sc3nc4n(c(=O)c3c2C)CCCCC4)cc1,inactive
10,O=C(NCCc1csc(-c2ccccc2)n1)c1ccccc1F,inactive
11,CCOc1cc(CNCCN(C)C)c(Cl)cc1OCC(=O)NCCc1ccccc1,inactive
12,Cc1ccc(S(=O)(=O)NCCC(=O)NCc2ccc(Cl)cc2)cc1C,inactive
13,O=C(O)c1ccccc1N=N/C(=N/Nc1cc(S(=O)(=O)O)ccc1O)c1ccccc1,inactive
14,Cc1ccc(NC(=O)CCCNC(=O)c2ccc(Cl)cc2)cc1S(=O)(=O)N1CCOCC1,inactive
15,Cc1ccc(C(=O)Nc2ccc3c(c2)OCO3)cc1S(=O)(=O)N1CCCCC1,inactive
16,CC(=O)Nc1ccc(NC(=S)NC(=O)/C=C/c2ccccc2)cc1,inactive
17,Cc1n[nH]c(=O)c2c(NC(=O)CSc3cc(Cl)ccc3Cl)oc(C)c12,inactive
18,Cc1ccccc1-c1nc(C#N)c(NCc2ccco2)o1,inactive
19,CCOc1ccccc1NC(=O)Cc1cccs1,inactive
20,COc1cc(NC(=O)c2ccc3c(c2)OCO3)ccc1NC(=O)c1cccs1,inactive
21,Cn1c(-c2ccc(F)cc2)cc2onc(-c3ccccc3Cl)c2c1=O,891 nM (active)
22,CCC(CC)c1nnc(NC(=O)C2=COCCO2)s1,inactive

row,SMILES,Potency
1,COc1ccccc1C1CCN(C(=S)Nc2ccc(Br)cc2)CC1,inactive
2,COC(=O)c1sc(NC(=O)COC(=O)C2CCC2)c(C(=O)OC)c1C,inactive
3,COc1cccc(/C=C/C(=O)OCC(=O)N2CCN(c3ccccc3)CC2)c1,inactive
4,Cn1nc(C(=O)OCC(=O)N(Cc2ccccc2)C(C)(C)C)c2ccccc2c1=O,inactive
5,C=CCSc1nnc(NC(=O)c2ccc(NC(C)=O)cc2)s1,inactive
6,COc1ccc(C(=O)Nc2nc(-c3ccc(S(=O)(=O)N4CCOCC4)cc3)cs2)cc1,inactive
7,COc1ccccc1C1=CC(=O)C[C@H](c2ccc(F)cc2)C1,inactive
8,C[C@@H](NC(=O)c1nc[nH]c1C(=O)N1CCN(C(=O)OC(C)(C)C)CC1)c1ccccc1,inactive
9,CCc1nnc(NC(=O)c2cc(S(=O)(=O)N3CCCCC3)ccc2C)s1,inactive
10,Cc1cccc(NS(=O)(=O)c2ccc(C)c(C(=O)NCC(c3ccccc3)N(C)C)c2)c1 (stereo not given),inactive
11,COc1ccc(OCc2cc(C(=O)N3CCCC3)no2)c2ccccc12,3980 nM (active)
12,CC(C)n1ncc2c(C(=O)NCc3ccccc3CN(C)C)cc(C3CC3)nc21,inactive
13,Cc1cnc(NC(=O)c2ccccn2)s1,282 nM (active)
14,CCNC(=O)c1cccc(NC(=O)C2CC(=O)N(CCc3ccccc3)C2)c1 (stereo not given),inactive
15,Cc1ccc(NC(=O)c2cc(-c3ccccc3O)n[nH]2)cc1C,2820 nM (active)
16,Cc1ccc(S(=O)(=O)NCCNC(C)c2ccc(Br)cc2)cc1 (stereo not given),inactive
17,Cc1cccc(NC(=O)Nc2ccc3c(c2)OCO3)n1,2240 nM (active)
18,Nc1nc(COC(=O)CCC(=O)c2ccc(Cl)cc2)nc(Nc2ccccc2)n1,inactive
19,O=C(Nc1ccc(O)cc1)c1ccc(NC(=O)c2ccco2)cc1,inactive
20,NS(=O)(=O)c1ccc2nc(NC(=O)CS(=O)(=O)c3ccc(F)cc3)sc2c1,inactive
21,CC(=O)c1ccc(N2CCN(C(=O)c3ccc(Cl)c(S(=O)(=O)NC4CC4)c3)CC2)c(F)c1,inactive
22,CCOc1cccc2cc(C(=O)OCC(=O)Nc3c(C)cccc3CC)c(=O)oc12,inactive

row,SMILES,Potency
1,CCN1/C(=C/c2ccc3ccc(C)cc3[n+]2CC)Sc2ccccc21,inactive
2,CN(CC(=O)Nc1ccc(Cl)c(C(F)(F)F)c1)C(=O)CCC(=O)c1ccccc1,inactive
3,CC1CCCC(C)N1C(=O)CSc1nnnn1C1CCCC1 (stereo not given),inactive
4,COc1ccccc1CNC(=O)COC(=O)CNS(=O)(=O)c1ccc(NC(C)=O)cc1,inactive
5,CN1CCN(c2ccc(NC(=O)c3ccccc3)cc2)CC1,1580 nM (active)
6,Cc1c(C(=O)Nc2ccccc2)sc2nc3n(c(=O)c12)CCCCC3,2510 nM (active)
7,O=C(NCCSc1ncc(-c2ccccc2)[nH]1)c1ccco1,inactive
8,CC(=O)Nc1ccc(S(=O)(=O)NC(C)C(=O)OCCOc2ccc(F)cc2)cc1 (stereo not given),inactive
9,COc1ccc(C(=O)OC(C)C(=O)NC2CCCC2)cc1S(=O)(=O)N1CCOCC1 (stereo not given),inactive
10,Cc1ccc(C(=O)NNc2ncnc3ccccc23)cc1,3980 nM (active)
11,CC1CCCC(C)N1C(=O)COC(=O)COc1ccccc1C#N (stereo not given),inactive
12,O=C(NC1CCCCC1)c1ccc(-c2ccc(Cl)cc2)o1,2820 nM (active)
13,Cc1nn(CC(=O)Nc2nc3ccccc3s2)c(C)c1[N+](=O)[O-],inactive
14,O=C(CN1CCCSc2ccccc21)N1CCN(S(=O)(=O)c2ccccc2)CC1,inactive
15,CC(=O)c1cc(C#N)c(SCC(=O)Nc2nccs2)nc1C,1260 nM (active)
16,O=c1c(Cl)c(NC2CC2)cnn1-c1ccccc1,inactive
17,CC1CCN(C(=O)c2ccccc2NC(=O)Cc2ccccc2)CC1,inactive
18,O=C(Cc1nc2ccccc2[nH]c1=O)c1ccc(Cl)cc1,2000 nM (active)
19,COc1ccc(C(=O)N2CCN(c3ncccn3)CC2)cc1S(=O)(=O)N1CCOCC1,inactive
20,CC(C)Nc1ccc(-n2nc3ccccc3[n+]2[O-])cc1,501 nM (active)
21,O=c1c2cc(-c3ccccc3)sc2nc2n1N=C(c1cccs1)CS2,1120 nM (active)
22,CN1CCN(c2ccc(NC(=O)c3ccc4c(c3)[nH]c(=O)n4Cc3ccc(F)cc3)cc2)CC1,inactive

row,SMILES,Potency
1,CC(=O)c1ccc(OCCCC(=O)Nc2ccc(C)c(S(=O)(=O)N3CCOCC3)c2)cc1,inactive
2,c1ccc(-n2nc3ccccc3n2)cc1,inactive
3,Cc1ccc(-c2noc(CSc3nnc(-c4cccs4)n3C)n2)cc1,inactive
4,CCn1c(SCC(=O)Nc2nc3ccc(OC)cc3s2)nnc1-c1ccoc1C,inactive
5,Cc1ccc(NC(=O)Nc2ccccc2)c(Br)c1,1780 nM (active)
6,CCN(CC)CCN1C(=O)C(=O)/C(=C(/O)c2ccccc2)C1c1ccccc1F (stereo not given),inactive
7,O=C1C=C(c2cc(C(F)(F)F)cc(C(F)(F)F)c2)C[C@@H](c2ccc3c(c2)OCO3)C1,inactive
8,COc1ccc(S(=O)(=O)N2CCN(CC(=O)N3c4ccccc4CC3C)CC2)cc1OC (stereo not given),inactive
9,CC1CCCN(S(=O)(=O)c2ccc(C(=O)Nc3nnc(-c4ccncc4)o3)cc2)C1 (stereo not given),1410 nM (active)
10,COC(=O)c1ccc(NC(=O)Nc2ccc(C)cc2)cc1,inactive
11,O=C(OCC(=O)N1CCCCCC1)c1cnc(Cl)c(Cl)c1,inactive
12,COc1ccccc1N1CCN(C(=O)C(=O)N/N=C/c2ccccc2F)CC1,inactive
13,CC(=O)c1ccc(S(=O)(=O)NCCC(=O)N2CCN(c3ccccn3)CC2)cc1,inactive
14,COc1ccc(N(CC(=O)NCCSCc2cccc(Cl)c2)S(C)(=O)=O)cc1,inactive
15,Cc1cc(C(=O)CSc2nc(N)cc(=O)[nH]2)c(C)n1Cc1ccco1,inactive
16,COc1ccc(-c2nc3n(c2Br)CCC3)cc1,2510 nM (active)
17,Cc1cnc(NC(=O)C2CCCC2)s1,inactive
18,Cc1ccc2cc3cc(C(=O)N4CCCCCC4)oc3nc2c1,631 nM (active)
19,COc1ccccc1-n1c(-c2cc(-c3ccco3)[nH]n2)n[nH]c1=S,inactive
20,CN(CCc1ccccn1)C1CCCN(S(=O)(=O)c2ccccc2Cl)C1 (stereo not given),inactive
21,Cc1ccc(S(=O)(=O)c2nc(NCCCn3ccnc3)sc2Cl)cc1,inactive
22,Cc1ccc(CN2CC(C(=O)N3CCN(S(=O)(=O)c4ccccc4)CC3)CC2=O)cc1 (stereo not given),inactive
